Assay [1] can be described thus: qHTS assay to test for compound auto fluorescence at 535 nm (green) in HEK293 cells (AID 720680). A general note: In qHTS, concentration-response curves come from the screen itself.
Assay [2] in a line: qHTS assay to test for compound auto fluorescence at 460 nm (blue) in HEK293 cell free culture (AID 720681). A digest of the protocol:
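Test compounds were pinned into cell-free culture medium (DMEM with 10% FBS) and fluorescence was read directly at Ex/Em 405/460 nm. Signals were expressed as fluorescence equivalents of triamterene, with DMSO vehicle as control.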

Assay [3] is described as follows: qHTS assay to test for compound auto fluorescence at 535 nm (green) in HEK293 cell free culture (AID 720682). An outline of the steps:
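Using fluorescein as calibrant, autofluorescence was quantified at 485/535 nm in cell-free DMEM containing 10% FBS after pintool addition of compound or vehicle.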

A short description of assay [4]: qHTS assay to test for compound auto fluorescence at 590 nm (red) in HEK293 cell free culture (AID 720683). An outline of the steps: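 Tox21 10K library compounds were pinned into cell-free DMEM with 10% FBS and fluorescence was read at excitation 540 nm. Activity is expressed as Rose Bengal sodium equivalency.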
Assay [5] in a line: qHTS assay to test for compound auto fluorescence at 460 nm (blue) in HepG2 cell free culture (AID 720685). An outline of the steps: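 Compound (23 nL) or DMSO pinned into cell-free MEM with 10% FBS; blue fluorescence read at 405/460 nm excitation/emission, expressed as auto-fluorescence equivalency to triamterene.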
Assay [6] can be described thus: qHTS assay to test for compound auto fluorescence at 535 nm (green) in HepG2 cell free culture (AID 720686).
A short description of assay [7]: qHTS assay to test for compound auto fluorescence at 460 nm (blue) in HepG2 cells (AID 720687). A digest of the protocol:
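Cells (2,000/well in MEM with 10% FBS) attached overnight at 37 C, then were exposed to compound or DMSO for 1 hr at 37 C, 5% CO2. Fluorescence read at Ex/Em 405/460 nm, expressed as triamterene-equivalent signal.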

The target of assay [8] is Glucocorticoid receptor (Homo sapiens) (UniProt P04150). As to the kind of experiment: qHTS assay to identify small molecule agonists of the glucocorticoid receptor (GR) signaling pathway (AID 720691; active means well fitted activation curve with a large enough effect in the signal ratio in the repeat runs, not every such curve was filed as active; the % refers to the signal ratio). An outline of the steps: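 Reporter read-out: fluorescence intensity following 2 h room-temperature LiveBLAzer B/G FRET substrate loading. Prior step: GR-bla HeLa cells held 4 h, then treated 18 h at 37 C.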
Chain of Glucocorticoid receptor (Homo sapiens) (P04150 whole entry, looked up): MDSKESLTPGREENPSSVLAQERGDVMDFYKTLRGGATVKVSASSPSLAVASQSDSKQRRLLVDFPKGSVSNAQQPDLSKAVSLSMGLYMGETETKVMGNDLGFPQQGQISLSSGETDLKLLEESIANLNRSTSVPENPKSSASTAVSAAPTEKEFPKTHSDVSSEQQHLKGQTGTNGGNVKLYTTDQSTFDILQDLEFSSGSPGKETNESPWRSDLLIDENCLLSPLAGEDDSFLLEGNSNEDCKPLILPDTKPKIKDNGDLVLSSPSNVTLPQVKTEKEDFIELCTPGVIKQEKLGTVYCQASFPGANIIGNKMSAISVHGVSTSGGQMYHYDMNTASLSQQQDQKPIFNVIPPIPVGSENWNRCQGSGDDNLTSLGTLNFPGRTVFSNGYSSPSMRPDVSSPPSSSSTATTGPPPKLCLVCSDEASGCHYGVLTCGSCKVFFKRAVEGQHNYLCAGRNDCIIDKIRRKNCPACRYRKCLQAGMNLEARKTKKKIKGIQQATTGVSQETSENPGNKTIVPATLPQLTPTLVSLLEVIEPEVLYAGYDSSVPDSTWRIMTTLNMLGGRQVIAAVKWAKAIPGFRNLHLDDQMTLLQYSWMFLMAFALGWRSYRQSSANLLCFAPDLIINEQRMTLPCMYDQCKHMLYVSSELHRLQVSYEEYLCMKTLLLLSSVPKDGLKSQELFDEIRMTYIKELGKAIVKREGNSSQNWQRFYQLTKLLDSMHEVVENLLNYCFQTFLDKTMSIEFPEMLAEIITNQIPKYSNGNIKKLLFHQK

Assay [9] shares this target. As to the kind of experiment: qHTS assay to identify small molecule antagonists of the glucocorticoid receptor (GR) signaling pathway (AID 720692; active means well fitted inhibition curve with a large enough effect in the signal ratio in the repeat runs, not every such curve was filed as active; the % refers to the signal ratio; further: potency means the concentration at half of the fitted maximal effect). An outline of the steps:
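Dexamethasone (5 nM final) stimulated a stably integrated GRE-beta-lactamase reporter in HeLa cells during 18 h co-incubation with compounds; signal was quantified as fluorescence intensity of B/G FRET substrate after 2 h.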

Results on 30 compounds are retold here after PubChem BioAssay (Tox21).

Molecules are shown by their SMILES. Values without a mark were called inactive. Inconclusive results are not listed. Calls of active or inactive are those of the source. Unless noted, the call rests on the fitted dose curve; in most records, active means well fitted curve in the direction sought with a large enough effect in the repeat runs; inconclusive means weak or mixed curves; inactive means flat fitted curve, though single readings scatter.
On the % scale 0 is the no-effect control and ±100 the full control effect.

Take `CC(C)(CO)CO`: the compound was called inactive in assay [1], in assay [3], in assay [4], in [6] and in assay [8]. Also, the Potency result in [2], in assay [5], in [7] and in assay [9] was “inactive” each time.

For `CO[Si](CCCNCCN)(OC)OC`, the compound was classed as inactive in [1], in assay [3], in [4] and in [6]. Moreover, the Potency result in [2], in assay [5] and in assay [7] was “inactive” in each case.

In the case of `NCCNCCNCCN`, the compound was classed as inactive in [1], in [3], in [4], in [6] and in assay [8]. The Potency result in assay [2], in [5], in assay [7] and in assay [9] was “inactive” each time.

`Cc1cc(C)c(O)c(C)c1`: the compound was called inactive in assay [1], in [3], in [4], in assay [6] and in [8]. Also, the Potency result in assay [2], in assay [5], in [7] and in [9] was “inactive” throughout.

On to `c1cnc2c(c1)ccc1cccnc12`, for which the call in [1], in assay [3], in [4] and in assay [6] was inactive. In addition, the Potency entry in assay [2], in assay [5] and in assay [7] was “inactive” throughout.

`O=C1CCCCCCCCCCC1`: the call in assay [1], in [3], in assay [4], in [6] and in assay [8] was inactive. In addition, the Potency entry in assay [2], in assay [5], in [7] and in assay [9] was “inactive” in each case.

Turning to `N[C@@H](Cc1cc(I)c(Oc2ccc(O)c(I)c2)c(I)c1)C(=O)O`, the compound was classed as inactive in assay [1], in assay [3], in [4], in assay [6] and in assay [8]. For the same compound, the Potency result in [2], in [5] and in assay [7] was “inactive” in each case.

For the compound `COC(=O)CCCCC(=O)OC`, the compound was called inactive in assay [1], in assay [3], in assay [4], in assay [6] and in assay [8]. Further, the Potency entry in assay [2], in assay [5], in assay [7] and in assay [9] was “inactive” throughout.

As for `OC[C@H]1O[C@@H](Oc2ccc(O)cc2)[C@H](O)[C@@H](O)[C@@H]1O`, the compound was called inactive in assay [1], in [3], in [4] and in assay [6]. The Potency entry in assay [2], in [5] and in assay [7] was “inactive” in each case.

On to `CC(O)CNCC(C)O` (stereo not given), for which the compound was called inactive in assay [1], in assay [3], in assay [4] and in assay [6]. Besides, the Potency entry in [2], in assay [5] and in assay [7] was “inactive” in each case.

On to `NC(N)=S`, for which the call in assay [1], in [3], in [4], in assay [6] and in assay [8] was inactive. Further, the Potency result in assay [2], in [5], in [7] and in assay [9] was “inactive” each time.

`COc1ccc(N)c(OC)c1`: the result in assay [1], in assay [3], in assay [4], in assay [6] and in [8] was inactive. Moreover, the Potency entry in assay [2], in [5], in assay [7] and in assay [9] was “inactive” throughout.

Turning to `CCCCC(CC)COC(=O)c1ccc(C(=O)OCC(CC)CCCC)cc1` (stereo not given), the call in [1], in assay [3], in assay [4] and in assay [6] was inactive. For the same compound, the Potency entry in assay [2], in assay [5] and in assay [7] was “inactive” throughout.

Regarding `CC1(C)[C@@H](O[C@H]2O[C@H](C(=O)O)[C@@H](O)[C@H](O)[C@H]2O[C@@H]2O[C@H](C(=O)O)[C@@H](O)[C@H](O)[C@H]2O)CC[C@]2(C)[C@H]3C(=O)C=C4[C@@H]5C[C@@](C)(C(=O)O)CC[C@]5(C)CC[C@@]4(C)[C@]3(C)CC[C@@H]12`, the outcome in assay [1], in [3], in assay [4] and in assay [6] was inactive. For the same compound, the Potency result in assay [2], in assay [5] and in assay [7] was “inactive” throughout.

Turning to `OCCOCCOCCOCCOCCO`, the outcome in assay [1], in assay [3], in assay [4] and in assay [6] was inactive. For the same compound, the Potency entry in [2], in assay [5] and in [7] was “inactive” throughout.

Consider `CCCCCCCCCCCC(=O)N(C)CC(=O)O`, for which the compound was classed as inactive in assay [1], in assay [3], in assay [4], in [6] and in assay [8]. The Potency entry in assay [2], in [5] and in assay [7] was “inactive” in each case. In [9], the activity change, negative = inhibition was -13% [at 7.04 µM].

With `C[Si](C)(C)N[Si](C)(C)C`, the call in assay [1], in [3], in assay [4], in assay [6] and in assay [8] was inactive. Besides, the Potency entry in assay [2], in assay [5], in assay [7] and in [9] was “inactive” throughout.

Take `O=C(Cl)c1ccc(C(=O)Cl)cc1`: the outcome in assay [1], in assay [3], in assay [4], in assay [6] and in [8] was inactive. Further, the Potency entry in assay [2], in assay [5], in assay [7] and in [9] was “inactive” throughout.

Regarding `COc1cc(NC(=O)CC(C)=O)c(OC)cc1Cl`, the result in [1], in assay [3], in assay [4], in [6] and in assay [8] was inactive. For the same compound, the Potency result in assay [2], in assay [5] and in assay [7] was “inactive” in each case. For the same compound, the Potency in assay [9] was 54.9 µM (active).

Turning to `CC(COCC(C)OC(=O)c1ccccc1)OC(=O)c1ccccc1` (stereo not given), the outcome in assay [1], in assay [3], in assay [4], in assay [6] and in assay [8] was inactive. Besides, the Potency entry in [2], in [5], in [7] and in assay [9] was “inactive” each time.

Turning to `COc1ccc2cc3[n+](cc2c1OC)CCc1cc2c(cc1-3)OCO2`, the result in assay [1], in assay [3], in assay [4], in assay [6] and in [8] was inactive. The Potency entry in [2], in assay [5] and in assay [7] was “inactive” throughout.

As for `CC/C=C(\C(=O)N[C@@H]1C(=O)N2C(C(=O)OCOC(=O)C(C)(C)C)=C(COC(N)=O)CS[C@H]12)c1csc(N)n1`, the compound was classed as inactive in assay [1], in [3], in assay [4], in assay [6] and in [8]. Further, the Potency result in assay [2], in assay [5], in assay [7] and in assay [9] was “inactive” in each case.

Take `CC1(C)C(=O)N(Cl)C(=O)N1Cl`: the outcome in [1], in assay [3], in [4], in [6] and in [8] was inactive. Further, the Potency result in assay [2], in [5], in assay [7] and in assay [9] was “inactive” throughout.

Consider `COC(=O)OC`, for which the compound was classed as inactive in [1], in [3], in assay [4], in assay [6] and in assay [8]. Moreover, the Potency entry in assay [2], in [5], in assay [7] and in [9] was “inactive” throughout.

For `COc1ccccc1[N+](=O)[O-]`, the compound was called inactive in assay [1], in assay [3], in assay [4] and in [6]. Moreover, the Potency result in assay [2], in assay [5] and in [7] was “inactive” each time.

On to `NC(=O)c1ncn([C@@H]2O[C@H](CO)[C@@H](O)[C@H]2O)n1`, for which the call in [1], in [3], in assay [4], in assay [6] and in assay [8] was inactive. Further, the Potency entry in assay [2], in [5], in assay [7] and in [9] was “inactive” in each case.

Consider `CCn1cc(C(=O)O)c(=O)c2cc3c(cc21)OCO3`, for which the outcome in assay [1], in [3], in assay [4] and in assay [6] was inactive. Besides, the Potency result in [2], in [5] and in assay [7] was “inactive” throughout.

On to `CCCCCCCC(=O)O`, for which the compound was classed as inactive in assay [1], in assay [3], in [4], in [6] and in assay [8]. The Potency entry in assay [2], in [5], in assay [7] and in assay [9] was “inactive” throughout.

For the compound `C=C1C[C@]23C[C@@]1(O)CC[C@H]2[C@@]12C=C[C@H](O)[C@@](C)(C(=O)O1)[C@H]2[C@@H]3C(=O)O`, the call in assay [1], in [3], in [4], in [6] and in [8] was inactive. Besides, the Potency entry in assay [2], in assay [5], in assay [7] and in [9] was “inactive” throughout.

As for `CC(C)c1ccc(C(C)C)cc1`, the outcome in [1], in assay [3], in assay [4], in assay [6] and in [8] was inactive. Moreover, the Potency entry in assay [2], in assay [5], in assay [7] and in [9] was “inactive” each time.
